Compound activity: PubChem BioAssay, National Center for Advancing Translational Sciences (NCATS)
An excerpt weighted towards active compounds, which were near 6.2% of everything screened.
HT1080-NT tox: kills 2HG-producing HT-1080-NT fibrosarcoma cells; HT-1080-NT fibrosarcoma viability, CellTiter-Glo ATP luminescence, 48 h; hit rate 1.6% among 360,000; Potency, µM (series often up to 46.1 µM), without a hit: top-dose activity, negative = less viability, actives largely listed as cytotoxic; AID 686970;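 note: NT is the 2HG producing partner of a matched IDH1 knockdown line; 0% = DMSO-treated cells and -100% = media-only wells without cells; nearly all actives have a fitted effect of over 55% in size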
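Fibrosarcoma NT cells, 750 per well in 5% FBS RPMI, were exposed to compound for 48 hours. Viability: CellTiter-Glo luminescence.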
KB-3-1 tox: KB-3-1 parental cell cytotoxicity; KB-3-1 viability, CellTiter-Glo ATP luminescence, 72 h; AID 1347075; Potency, µM (doses to about 46.1 µM), most hits filed as cytotoxic; hit rate 1.4% among 400,000; note: % is set by controls: 0 for no effect and ±100 for the full control effect; nearly all actives have a fitted effect of over 60% in size
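Here the drug-naive KB-3-1 line serves as comparator for MDR sub-line selectivity; cells received compound titrations, 72 h at 37 °C, then CellTiter-Glo readout.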
KB-V1 MDR tox: kills drug-selected multidrug resistant KB-V1 cells; Potency, µM (titrated, usually from 46.1 µM), hits mostly cytotoxic; hit rate 3.4% among 400,000; KB-V1 MDR cells viability, CellTiter-Glo, 72 h; note: % is set by controls: 0 for no effect and ±100 for the full control effect; nearly all actives have a fitted effect of over 60% in size
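KB-V1 MDR subline cells in DMEM (phenol-red free, 10% FBS) exposed to compounds in qHTS concentration series for 72 h at 37 degrees C. Viability read by CellTiter-Glo luminescence; concentration-effect curves fitted after normalization and correction.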
ATXN2 expr inh: inhibitors of ATXN2 expression; HEK-293 ATXN2-luciferase reporter, luminescence, 24 h; Potency, µM (doses to about 57 µM), for inactives: top-dose activity change, negative = inhibition, usual class: inhibitors; hit rate 0.72% among 360,000; note: % is set by controls: 0 for no effect and ±100 for the full control effect; nearly all actives have a fitted effect of over 55% in size
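qHTS (up to 57 uM final) was run with 24 h compound exposure of reporter cells at 37 °C. Each well was multiplexed: SteadyGlo luminescence measured ATXN2-luciferase expression after a fluorogenic Gly-Phe-AFC viability readout (25 uM final).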
S2 tox: cell viability loss in ATXN counter-screen. S2 cells (HEK-293 line with an ATXN2-luciferase reporter) viability, CellTiter-Fluor protease fluorescence, 24 h. hit rate 0.49% among 400,000. Potency, µM (titrated, usually from 56.7 µM), hits mostly cytotoxic; note: nearly all actives have a fitted effect of over 40% in size
HT1080 IDH1KD tx: kills HT-1080 cells with IDH1 knockdown. HT-1080 IDH1 knockdown viability, ATP luminescence, 48 h. Potency, µM (series often up to 46.1 µM), inactives show at the top dose activity, negative = toxicity, usual class: cytotoxic. hit rate 2% among 360,000. AID 686971;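 note: 0% = DMSO wells and -100% = cell-free medium wells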
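CellTiter-Glo luminescence after 48 h compound exposure at 37 degrees C of IDH1-knockdown HT-1080 cells in 5% FBS RPMI. %Activity scaled between DMSO wells and cell-free media wells, with curves fitted and assigned curve classes.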
An asterisk follows results filed as active; i = inactive; ? = inconclusive; nt = no result shown. Calls come from the whole dose curve; as a rule, active = well fitted curve in the direction sought with a large enough effect; inconclusive = small, poorly fitted or top-dose-only effect, or another doubt; inactive = no such curve, though single readings can be large; an effect the other way counts as inactive or inconclusive. Potency is the fitted concentration of half-maximal effect.

SMILES	HT1080-NT tox	KB-3-1 tox	KB-V1 MDR tox	ATXN2 expr inh	S2 tox	HT1080 IDH1KD tx
CCOC(=O)[C@]12CCCC=C1N(Cc1cccc3ccccc13)C(=O)[C@H](CC(=O)NCc1cccc(C(F)(F)F)c1)C2	?	i	i	-25%	?	-23%
CC1CCc2c(sc3nc(CN4CCOCC4)nc(Sc4ccccc4)c23)C1 (stereo not given)	15%	i	8.2µM*	2%	i	-2%
CCc1c(-c2ccc(OC)cc2)ncn1Cc1cccc(-c2ccccc2)c1	?	?	16µM*	nt	nt	?
CC(C)C(NC(=O)c1ccccn1)c1nnc2n1CCN(Cc1ccc3ccccc3c1)CC2 (stereo not given)	nt	nt	nt	nt	i	nt
Cc1cccc(N2CCN(S(=O)(=O)c3ccc4c(c3)CCC(=O)N4)CC2C)c1 (stereo not given)	-13%	i	15µM*	-1%	i	-27%
COc1ccccc1CNC(=O)c1ccccc1OC	12%	i	?	-2%	i	4%
CN(CCO)C(=O)c1cn(C2CCCN(Cc3ccc(C(F)(F)F)cc3)C2)nn1 (stereo not given)	nt	nt	nt	nt	i	nt
COc1cc(-c2ccc3sc(-c4ccsc4)c(C#CCO)c3c2)cc(OC)c1OC	?	i	i	25µM*	?	?
O=C(c1ccccc1)c1ccc(OCC(O)CNCc2ccc(F)cc2)cc1 (stereo not given)	?	i	23µM*	-16%	nt	21µM*
CCOC(=O)c1ccc(NC(=O)COCc2cc(-c3ccc4c(c3)OCO4)on2)cc1	nt	i	i	nt	nt	nt
C=C(C)c1cccc(C(C)(C)NC(=O)Nc2cc(C)ccn2)c1	-5%	?	16µM*	-1%	?	-13%
Nc1ccc(S(=O)(=O)NNC(=O)C(=O)NNc2ccccc2)cc1	10µM*	i	i	-12%	i	?
O=S(=O)(c1ccc2c(c1)OCCO2)N1CCC(c2nc3ccccc3[nH]2)CC1	-5%	?	15µM*	-22%	i	?
Cc1nc2c(OCc3ccc(Cl)cc3Cl)cccn2c1N(C)Cc1cccs1	?	?	?	8.9µM*	nt	?
Cc1ccc(S(=O)(=O)Nc2ccc(SC(F)F)cc2)c(C)c1	-1%	i	16µM*	-37%	?	-11%
O[C@@H]1CN(CC2CCCCC2)[C@@H](c2ccc(Cl)cc2)C[C@H]1n1cc(C2CC2)nn1	0%	?	?	?	20µM*	-1%
O=C(Cn1c(=O)n(-c2ccccc2)c(=O)c2sc3ccccc3c21)NC1CCCC1	nt	i	i	?	i	nt
CCC(C)c1ccc(NC(=O)C2CCN(c3ncccn3)CC2)cc1 (stereo not given)	?	?	18µM*	0%	i	-13%
Cc1ccc(NC(=O)CN2C(=O)CCc3cc(S(=O)(=O)N4CCOCC4)ccc32)cc1F	nt	i	i	2%	i	nt
Cc1cccc(OCC(=O)NCC(=O)N/N=C/c2cc(Br)cc(Br)c2O)c1	?	?	i	14µM*	i	?
CCOC(=O)c1c(C)[nH]c(C)c1S(=O)(=O)N(C)CC(=O)Nc1ccc(C)c(F)c1	nt	i	i	-19%	?	nt
Oc1cccnc1Sc1cccc(C(F)(F)F)c1	-3%	i	i	3%	i	-13%
Cc1ccc(NC(=O)C2CCN(S(=O)(=O)c3ccc4c(c3)OCCCO4)CC2)nc1	?	16µM*	?	-14%	i	-14%
CC(=O)Nc1ccc(Nc2cc(C(C)C)nc3c(-c4ccccc4)c(C)nn23)cc1	?	5.8µM*	i	?	?	?
COC(=O)[C@@]1(Cc2ccc(F)cc2)[C@H]2c3cc(C(=O)N(C)C)n(Cc4ccccc4)c3C[C@H]2CN1C(=O)c1ccccc1	?	i	i	?	?	-9%
SMILES	HT1080-NT tox	KB-3-1 tox	KB-V1 MDR tox	ATXN2 expr inh	S2 tox	HT1080 IDH1KD tx
Cc1ccc2cc(CN(Cc3ccco3)C(=S)NCC3CCCO3)c(=O)[nH]c2c1C (stereo not given)	5%	i	4.1µM*	3%	i	7%
OCCN(Cc1cccnc1)Cc1ccccn1	6%	i	10µM*	-25%	?	-17%
OC(CN1c2ccccc2Sc2ccccc21)Cn1nnc2ccccc21 (stereo not given)	-16%	?	16µM*	-11%	?	?
O=C(NCc1ccc(F)cc1)c1ccc2c(O)c(S(=O)(=O)c3ccccc3)c(=O)[nH]c2c1	nt	i	i	5%	i	nt
CCOc1ccc(NC(=O)CN2CCN(CC(=O)Nc3ccccc3OCC)CC2)cc1	nt	i	i	nt	nt	nt
O=c1c2ccccc2nnn1CSc1nnc(-c2cccs2)n1Cc1ccccc1	-29%	?	?	71%	i	?
CN(C)c1nc(NCc2ccccc2)nc(SCC(=O)Nc2ccc(Cl)c(Cl)c2)n1	?	i	7.3µM*	?	?	?
c1cc(CN2CCCCC2)cc(OCCCNc2nc3ccccc3s2)c1	?	i	?	?	?	?
Clc1ccccc1Cn1nnc2c(N3CCCC3)ncnc21	?	i	i	32%	i	20µM*
N#C/C(=C\c1ccc(Sc2ccc(Cl)cc2)o1)c1nc2ccccc2[nH]1	-2%	i	15µM*	2%	i	-6%
O=C(c1ccc(Cl)c(Cl)c1)N1CCC(=O)N(C(COCc2cccc(Cl)c2)Cc2ccccc2)CC1 (stereo not given)	?	i	i	?	?	?
Cc1cccc(N2C(=O)CC(SC(=Nc3ccccc3)Nc3ccccc3)C2=O)c1 (stereo not given)	-17%	?	18µM*	4%	i	-23%
COc1ccc(C(C)NC(=O)CN(c2cc(OC)ccc2OC)S(=O)(=O)c2ccccc2)cc1 (stereo not given)	nt	i	i	2%	i	nt
COc1ccc(C2Nc3ccccc3C(=O)N2Cc2ccccc2)cc1CSc1ccccn1 (stereo not given)	0%	i	4.6µM*	-6%	i	6%
CC(=O)Nc1ccc(NC(=O)C2Cc3c(-c4ccc(Cl)cc4)ccnc3O2)cc1 (stereo not given)	?	i	i	-1%	i	-6%
COC(=O)c1ccc(Cn2c(SCc3cccc(C)c3)nc3ccncc32)cc1	nt	i	i	nt	nt	nt
COc1ccc(-c2c3c(=O)n(C)c(=O)n(C)c3c3n2-c2ccccc2NC3c2ccco2)cc1 (stereo not given)	nt	i	i	-21%	i	nt
COc1ccc(N2CCC(CNC(=S)Nc3cc(C)cc(C)c3)C2)cc1 (stereo not given)	?	i	i	?	i	?
